This is a sample that favours compounds with a hit; in the whole collection about 0.85% have one here.
ZTA counter = ZTA (EBV) inhibition in EBNA-1 counter-screen | ZTA-DNA binding, fluorescence polarization | inhibition, % at 11 µM | hit rate 0.15% among 320,000; in the data active means inhibition above about 33%
E coli Lon inh = inhibitors of E. coli Lon protease. hit rate 0.42% among 360,000. inhibition, % at 7.94 µM. purified E. coli Lon protease, fluorescence polarization. P0A9M0. AID 602123; in the data active means inhibition above about 13%, passing the limit was not always enough
Keap1 Nrf2 FP = inhibitors of human Keap1-Nrf2 protein-protein interaction; hit rate 0.15% among 340,000; inhibition, % at 9.4 µM; Q14145; Keap1 Kelch-Nrf2 peptide fluorescence polarization, 1536-well; in the data active means inhibition above about 12%;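 further: human Keap1 Kelch domain with fluorescein labeled Nrf2 9mer peptide probe; higher means more block of Keap1 binding to Nrf2 peptide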
Target sequence (Q14145 whole entry, looked up, the tested form may be a part): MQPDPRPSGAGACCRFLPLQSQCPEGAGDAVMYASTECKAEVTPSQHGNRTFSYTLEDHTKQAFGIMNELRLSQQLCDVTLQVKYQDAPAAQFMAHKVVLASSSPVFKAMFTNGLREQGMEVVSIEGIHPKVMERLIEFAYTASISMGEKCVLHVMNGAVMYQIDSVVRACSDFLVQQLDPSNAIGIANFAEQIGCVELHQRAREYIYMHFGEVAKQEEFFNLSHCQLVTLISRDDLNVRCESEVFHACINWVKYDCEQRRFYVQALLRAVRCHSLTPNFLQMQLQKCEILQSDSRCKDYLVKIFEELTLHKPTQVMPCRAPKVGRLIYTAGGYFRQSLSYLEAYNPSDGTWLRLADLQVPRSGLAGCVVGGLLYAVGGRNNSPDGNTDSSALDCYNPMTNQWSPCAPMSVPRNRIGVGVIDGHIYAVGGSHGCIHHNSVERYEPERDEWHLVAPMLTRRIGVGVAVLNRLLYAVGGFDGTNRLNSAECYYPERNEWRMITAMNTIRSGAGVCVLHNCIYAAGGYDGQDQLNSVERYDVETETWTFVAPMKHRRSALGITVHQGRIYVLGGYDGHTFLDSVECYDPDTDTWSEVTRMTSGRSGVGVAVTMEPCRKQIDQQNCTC
EBNA-1 inhibitor = blocks EBNA-1 binding to DNA; EBNA-1 DNA binding, fluorescence polarization; inhibition, % at 14.8 µM; AID 1950; hit rate 0.34% among 300,000; in the data active means inhibition above about 28%
LANA DNA inh = inhibitors of KSHV LANA C-terminal domain DNA binding; MBP-C-LANA/FAM-LBS DNA binding, fluorescence polarization; inhibition, % at 9 µM; hit rate 0.078% among 340,000;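 active means highest replicate inhibition at or above 60% at 9 µM, even if other replicates fall short; inactive means all replicates below 60% inhibition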
EBNA-1 inh conf = EBNA-1 (EBV) inhibition, confirmation; shares compounds with EBNA-1 inhibitor; Recombinant EBNA-1 DBD, Cy5-DNA fluorescence polarization; inhibition, % at 14.8 µM; hit rate 35% among 830; AID 2292;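 active means mean inhibition across replicates above a set limit taken from the earlier primary screen, cut at about 28% in these data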
ZTA counter trip = blocks Epstein-Barr virus ZTA in triplicate, EBNA-1 counter-screen. shares compounds with EBNA-1 inhibitor. Zta-ZRE DNA binding, Cy5 fluorescence polarization. inhibition, % at 11.1 µM. 830 tested, under 10 active. AID 2328;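 active means mean inhibition over triplicates above a set limit taken from the primary EBNA-1 screen, cut at about 37% in these data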;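 further: purified full length Zta protein with Cy5 labeled ZRE DNA probe; inhibitors lower polarization by freeing the labeled DNA probe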
Each line names hits and unclear results; the compound was inactive in the other large screens (follow-up assays come after a bar, where shown).

CC(=O)Nc1ccc(NC(=O)c2ccc(NS(=O)(=O)c3cccc4cccnc34)cc2)cc1	EBNA-1 inhibitor 39 | EBNA-1 inh conf inactive | ZTA counter trip inactive
O=C(CNC(=O)c1ccco1)NCC(=O)OCc1ccc(C(=O)Oc2ccc(Cl)cc2)cc1	EBNA-1 inhibitor 89 | EBNA-1 inh conf inactive | ZTA counter trip inactive
CCOc1cc(/C=N/NC(=O)C(=O)N/N=C/c2ccc(O)c(OCC)c2)ccc1O	EBNA-1 inhibitor 28 | EBNA-1 inh conf inactive | ZTA counter trip inactive
CCc1cc(C(=O)N(CC(C)C)c2c(N)n(Cc3ccccc3)c(=O)[nH]c2=O)sc1C	EBNA-1 inhibitor 33 | EBNA-1 inh conf inactive | ZTA counter trip inactive
NC(=O)c1ccc2c(c1)S(=O)(=O)c1ccccc1C2=O	none
CCCNS(=O)(=O)c1cc2c(cc1Br)CCN2C(=O)CC	none (no result: ZTA counter, EBNA-1 inhibitor)
COc1ccc(C(=O)Nc2ccccc2C(=O)NC(Cc2ccc(O)cc2)C(=O)NNC(=O)c2ccccc2)cc1 (centres undefined)	EBNA-1 inhibitor 82 | EBNA-1 inh conf inactive | ZTA counter trip inactive
COc1cc(Nc2ccn3nccc3n2)cc(OC)c1OC	none (no result: ZTA counter, Keap1 Nrf2 FP, EBNA-1 inhibitor, LANA DNA inh)
Cc1cc(NC(=O)CSc2nc3ccccc3c(=O)n2Cc2ccc(F)cc2)no1	EBNA-1 inhibitor 57 | EBNA-1 inh conf inactive | ZTA counter trip inactive
COc1ccc(C(=O)Nc2ccccc2C(=O)NC(Cc2ccc(O)cc2)C(=O)NNC(=O)c2ccc(C)cc2)cc1 (centres undefined)	none
CCOC(=O)c1oc2ccccc2c1NC(=O)c1ccc(S(=O)(=O)N(C)C)cc1	EBNA-1 inhibitor 47 | EBNA-1 inh conf 52 | ZTA counter trip inactive
CC(=O)NCCNc1nc2cc(-c3ccc(Cl)cc3C)sc2c(=O)n1C	none (no result: ZTA counter, Keap1 Nrf2 FP, EBNA-1 inhibitor, LANA DNA inh)
Cc1ccc(S(=O)(=O)/N=C2\C=C(Nc3ccc(O)cc3)C(=O)c3ccccc32)cc1	none (no result: ZTA counter, EBNA-1 inhibitor)
CCCNC(=O)c1ccc(N2CCC3(CC2)CC(c2ccccc2)=NO3)c(N)c1	EBNA-1 inhibitor 51 | EBNA-1 inh conf inactive | ZTA counter trip inactive
CN(CCOc1ccc(Cl)cc1)C(=O)c1cc(-c2ccco2)nc2ccccc12	none
Cc1ccccc1C(=O)Nc1nc2c(C)csc2c(=O)s1	EBNA-1 inhibitor 55 | EBNA-1 inh conf inactive | ZTA counter trip inactive
COC(=O)[C@@]1(Cc2ccc(F)cc2)[C@H]2c3cc(C(=O)N4CCCC4)n(CC4CC4)c3C[C@H]2CN1C(=O)c1ccccc1	none (no result: ZTA counter, Keap1 Nrf2 FP, EBNA-1 inhibitor, LANA DNA inh)
C=CCn1c(SCc2ccccc2F)nc2cc(C(=O)O)ccc2c1=O	none
COc1cc(NC(=O)c2ccc(Br)cc2)c(OC)cc1NC(=O)c1ccccc1	EBNA-1 inhibitor 57 | EBNA-1 inh conf 64 | ZTA counter trip inactive
CN(CC1CCCO1)S(=O)(=O)c1ccc(C(=O)Nc2nnc(-c3ccccc3)o2)cc1 (centres undefined)	none
CCOC(=O)N1CCN(C(=O)CSC2=NS(=O)(=O)c3ccccc3N2)CC1	none
Cc1cc2cc(CNC(=O)c3cccc([N+](=O)[O-])c3)ccc2n1C	none
O=S(=O)(c1ccccc1)N1CC2CC(Br)C(Br)CC21 (centres undefined)	none (no result: ZTA counter, Keap1 Nrf2 FP, EBNA-1 inhibitor, LANA DNA inh)
Cc1nc2nc(-c3ccccc3)nn2c(C)c1C	EBNA-1 inhibitor active | EBNA-1 inh conf inactive | ZTA counter trip inactive
COc1cc(NC(=O)c2cccnc2)c(OC)cc1NC(=O)c1ccc(Br)cc1	none
CS(=O)(=O)c1ccc(Cl)c(NC(=O)Cc2c(F)cccc2Cl)c1	EBNA-1 inhibitor 44 | EBNA-1 inh conf 30 | ZTA counter trip inactive
COc1ccc2c(c1)c(CC(=O)Nc1cccc(S(N)(=O)=O)c1)c(C)n2C(=O)c1ccc(Cl)cc1	EBNA-1 inhibitor 37 | EBNA-1 inh conf inactive | ZTA counter trip inactive
CCc1noc(C)c1C(=O)Nc1cc(S(=O)(=O)N2CCOCC2)ccc1OCC(F)(F)F	EBNA-1 inhibitor 79 | EBNA-1 inh conf inactive | ZTA counter trip inactive
Cc1ccc(S(=O)(=O)NCC2CCC(C(=O)NC3CCCCC3)CC2)cc1 (centres undefined)	EBNA-1 inhibitor 49 | EBNA-1 inh conf 39 | ZTA counter trip inactive
CN(CC(=O)Nc1ccc(F)cc1)C(=O)COC(=O)/C=C/c1ccccc1[N+](=O)[O-]	none (no result: EBNA-1 inhibitor)
CCOCCCn1c(SCC(=O)NCc2ccco2)nc2c(sc3ccccc32)c1=O	EBNA-1 inhibitor 30 | EBNA-1 inh conf inactive | ZTA counter trip inactive
COc1cccc(N2CCN(S(=O)(=O)c3cc4c(cc3Cl)NC(=O)CO4)CC2)c1	EBNA-1 inhibitor 32 | EBNA-1 inh conf inactive | ZTA counter trip inactive
CC(=O)Nc1ccc(S(=O)(=O)NCC2CCC(C(=O)NC3CCCCCC3)CC2)cc1 (centres undefined)	none
CCOC(=O)[C@@H]1[C@H]2COc3cc(OC)ccc3[C@H]2N2C(=O)N(c3cccc(Cl)c3)C(=O)[C@@]12C	none
CCOc1ccc(NC(=O)CCC(=O)NNC(=O)COc2ccc(C)cc2Br)cc1	EBNA-1 inhibitor 51 | EBNA-1 inh conf 99 | ZTA counter trip inactive
CC(C)C(=O)Nc1ccc(C(=O)NNC(=O)CCCOc2ccc(Cl)cc2Cl)cc1	EBNA-1 inhibitor 36 | EBNA-1 inh conf inactive | ZTA counter trip inactive
O=C(CCN1CCCCC1=O)NC1CCCc2c1cnn2-c1ccccc1F (centres undefined)	none
O=C(/C(=N/N=C/c1ccc(O)c(O)c1O)c1ccccc1)c1ccccc1	EBNA-1 inhibitor 39 | EBNA-1 inh conf inactive | ZTA counter trip inactive
CCOC(=O)[C@@H]1[C@H]2COc3cc(OC)ccc3[C@H]2N2C(=O)N(c3cccc(Cl)c3)C(=O)[C@]12C	EBNA-1 inhibitor 32 | EBNA-1 inh conf inactive | ZTA counter trip inactive
COc1ccc(S(=O)(=O)N(C)C[C@H]2Oc3ccc(NC(=O)Nc4ccc5c(c4)OCO5)cc3C(=O)N([C@H](C)CO)C[C@@H]2C)cc1	none (no result: ZTA counter, EBNA-1 inhibitor)
CSCCC(NS(=O)(=O)c1ccc(C)cc1C)C(=O)Nc1cccnc1 (centres undefined)	none (no result: ZTA counter, EBNA-1 inhibitor)
Cc1ccc(OCC(=O)Nc2ccc(S(=O)(=O)Nc3ccccn3)cc2)cc1C	EBNA-1 inhibitor 43 | EBNA-1 inh conf inactive | ZTA counter trip inactive
CC1(C(=O)NS(=O)(=O)c2ccc(Cl)s2)CCN1C(=O)c1ccccc1CCc1ccccc1 (centres undefined)	none (no result: ZTA counter, Keap1 Nrf2 FP, EBNA-1 inhibitor, LANA DNA inh)
COc1ccc(S(=O)(=O)N2CCCCC2)cc1NC(=O)c1cccc(S(=O)(=O)N2CCOCC2)c1	none (no result: ZTA counter, EBNA-1 inhibitor)
O=C(COc1ccc(S(=O)(=O)N2CCOCC2)cc1Cl)NCC1CCCO1 (centres undefined)	none
CC(C)(C)n1nnnc1C(c1ccccc1)N1CCN(c2ccc(C(F)(F)F)cn2)CC1 (centres undefined)	none (no result: ZTA counter, Keap1 Nrf2 FP, EBNA-1 inhibitor, LANA DNA inh)
Nc1c(C(=O)Nc2ccc3c(c2)OCCO3)nnn1Cc1cccc(F)c1	EBNA-1 inhibitor 35 | EBNA-1 inh conf 87 | ZTA counter trip inactive
CC(=O)Nc1ccc(S(=O)(=O)N2CCN(Cc3nc4sc(C)c(C)c4c(=O)[nH]3)CC2)cc1	EBNA-1 inhibitor 27 | EBNA-1 inh conf 55 | ZTA counter trip inactive
Cc1ccc(S(=O)(=O)N2CCOCC2)cc1NC(=O)CSc1nc2ccccc2c(=O)n1Cc1ccccc1	EBNA-1 inhibitor 33 | EBNA-1 inh conf inactive | ZTA counter trip inactive
OC(c1ccc(F)c(F)c1)c1nc(-c2ccc3c(c2)OCO3)cs1 (centres undefined)	none (no result: ZTA counter, Keap1 Nrf2 FP, EBNA-1 inhibitor, LANA DNA inh)
CCOc1ccccc1N(CC(=O)Nc1ccc(OC)cc1)S(=O)(=O)c1ccccc1	EBNA-1 inhibitor 28 | EBNA-1 inh conf inactive | ZTA counter trip inactive
O=S(=O)(NCCOc1ccccc1)c1ccc2ccccc2c1	EBNA-1 inhibitor 31 | EBNA-1 inh conf inactive | ZTA counter trip inactive

Bioassay records as filed in PubChem BioAssay.
